The record followed here is PubChem BioAssay (NCI).

Compounds without any hit were thinned out: in the full panel of roughly 79,000, 15% have a hit. A number with no mark means an inactive call. Activity calls are given as the source filed them. Cut-off read from the data, not from the text of the source: active = growth inhibition above about 70%; inactive = the rest.

The first assay is described as follows: NCI Yeast Anticancer Drug Screen. Data for the bub3 strain (AID 167). The note with it: S. cerevisiae bub3 mutant strain, at 50.0 µM (retest, dose inferred, filed as 5.0), active compounds read high. In outline:
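Mutant yeast screening strain plus compound; vehicle-treated cultures serve as the 0% inhibition reference.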
`CC1=CC2CC(C)=C(CC[C@]3(C)CC[C@H]([C@@H](C)C(=O)O)OO3)C(C)(C)C2CC1` (stereo partly specified): the growth inhibition is 98% (active).

With `ClC(CN1CCCCC1)C(Cl)c1ccccc1` (stereo unspecified), the growth inhibition is 58%.

In the case of `CCOC(=O)c1ccc(N=Cc2ccc(N(CCCl)CCCl)cc2C)cc1`, the growth inhibition is 2%.

On to `CN=C(N)N/N=C(\C)c1ccc2sc3ccc(/C(C)=N/NC(N)=NC)cc3c2c1`, for which the growth inhibition was 20%.

As to `c1cc2n[pH]nc2cn1` (stereo unspecified), the growth inhibition was 2%.

In the case of `O=[N+]([O-])c1ccc(Br)c([N+](=O)[O-])c1`, the growth inhibition is 98% (active).

Consider `O=C(CBr)NC1CCCCC1`, for which the growth inhibition was 94% (active).

For `CC(C)C12C=C3CCC4C(C)(C(=O)O)CCCC4(C)C3(CC1)OO2` (stereo unspecified), the growth inhibition is 91% (active).

Take `IC(I)=C(I)I`: the growth inhibition is 95% (active).

Turning to `Clc1ccc2c(c1)C(c1ccccc1Cl)=NCC(SCCN1CCOCC1)=N2`, the growth inhibition was 93% (active).

For the molecule `CCOP(=O)(OCC)/C(C#N)=C/c1ccc(Br)cc1`, the growth inhibition is 97% (active).

As for `Cc1ccc(C(=O)C2C(c3ccccc3)N2C2CCCCC2)cc1` (stereo unspecified), the growth inhibition was 85% (active).

As to `CN(C)c1ncnc2c1ncn2C1OC(CO)C2NP(=O)(N(CCCl)CCCl)OC21` (stereo unspecified), the growth inhibition is 48%.

On to `Nc1nc(N)c(-c2ccc(Cl)c(Cl)c2)c(CCc2ccc(CNC(=O)c3cccc(S(=O)(=O)F)c3)cc2)n1`, for which the growth inhibition was 98% (active).

Take `C[CH2][Pb]([CH2]C)([CH2]C)[O]C(=O)COc1ccc(Cl)cc1Cl`: the growth inhibition is 95% (active).

Consider `O=C(OCC(CCl)OC(=O)C(Cl)(Cl)Cl)C(Cl)(Cl)Cl` (stereo unspecified), for which the growth inhibition is -4%.

Staying with this assay, now noted: S. cerevisiae bub3 mutant strain, at 50.0 µM, active compounds read high.
In the case of `O=[N+]([O-])c1cc[n+]([O-])c2ccccc12`, the growth inhibition is 49.5%.

With `COc1c[c]([Hg][O]C(C)=O)c(OC)c(NC(=O)CC(C)=O)[c]1[Hg][O]C(C)=O`, the growth inhibition is 90.8% (active).

Turning to `CN(C)c1ccc(C2N(Cc3ccc(N(CCCl)CCCl)cc3)CCCN2Cc2ccc(N(CCCl)CCCl)cc2)cc1`, the growth inhibition is 3.5%.

For `CC(=O)c1ccc(-[n+]2c(C)cc(-c3ccccc3)cc2C)cc1`, the growth inhibition was 15.7%.

On to `[O]=[Sb]([OH])([OH])[c]1ccc(NC2OC(CO)C(O)C(O)C2O)cc1` (stereo unspecified), for which the growth inhibition was 91.8% (active).

For the molecule `CCC1CN1P(=O)(Oc1ccccc1)N1CC1CC` (stereo unspecified), the growth inhibition is 57.5%.

Consider `CCN(CC)CC(=O)c1cc2ccccc2c2ccccc12`, for which the growth inhibition is 99.1% (active).

With `O=C1CCCC1Cl` (stereo unspecified), the growth inhibition was 99.3% (active).

As to `N#C[S-].[La+3].c1ccc(-c2ccccn2)nc1.c1ccc(-c2ccccn2)nc1.c1ccc(-c2ccccn2)nc1`, the growth inhibition was 92% (active).

With `O=c1s[se]c2ccccc12`, the growth inhibition is 89.8% (active).

For the molecule `O=C(CCl)Nc1ccc(Cl)cc1`, the growth inhibition is 51.9%.

For `O=C1N[C@H]2[C@H](O)[C@H](O)[C@@H](O)[C@H](O)[C@@H]2c2cc3c(c(O)c21)OCO3`, the growth inhibition is 68.7%.

Take `O=C(Nc1n[c]([Hg][Cl])[c]([Hg][Cl])s1)OCc1ccccc1`: the growth inhibition is 99.2% (active).

As for `CC[C@@]1(O)C[C@H](OC2CC(N(C)C)C(O)C(C)O2)c2c(cc3c(c2O)C(=O)c2c(O)ccc(O)c2C3=O)[C@H]1C(=O)OC` (stereo partly specified), the growth inhibition is 91.2% (active).

Regarding `CCCCCc1cc(O)c(CCCC)c(O)c1`, the growth inhibition was 99.2% (active).

With `NC(=O)/C=C/c1ccc([As]=O)cc1` (stereo unspecified), the growth inhibition is 98.7% (active).

Regarding `O=[N+]([O-])c1cccc(SC(Cl)(Cl)Cl)c1`, the growth inhibition is 99.2% (active).

As to `COc1cc(/C=C(/C)[N+](=O)[O-])ccc1O`, the growth inhibition was 99.1% (active).

For the molecule `CCC[CH2][Sn]1([CH2]CCC)[O]CC(CN2CCOCC2)[O]1` (stereo unspecified), the growth inhibition is 90.3% (active).

Turning to `O=C1CN2CCCCC2CN1` (stereo unspecified), the growth inhibition was 1.8%.

As to `CCC[CH2][Sn]([CH2]CCC)([O]C(=O)CCC(C)=O)[O]C(=O)CCC(C)=O`, the growth inhibition is 88.4% (active).

In the case of `C[CH2][Sn]([F])([CH2]C)[CH2]C`, the growth inhibition is 88.6% (active).

As to `CN(C)CCBr`, the growth inhibition was 55.6%.

Turning to `O=[N+]([O-])c1ccc2c3c(cccc13)CC2`, the growth inhibition was 19.9%.

In the case of `CC1=CC2CC(C)=C(CC[C@]3(C)CC[C@H]([C@@H](C)C(=O)O)OO3)C(C)(C)C2CC1` (stereo partly specified), the growth inhibition is 92.2% (active).

Consider `ClC(CN1CCCCC1)C(Cl)c1ccccc1` (stereo unspecified), for which the growth inhibition was 51.9%.

Regarding `CCOC(=O)c1ccc(N=Cc2ccc(N(CCCl)CCCl)cc2C)cc1`, the growth inhibition is 17.2%.

With `CN=C(N)N/N=C(\C)c1ccc2sc3ccc(/C(C)=N/NC(N)=NC)cc3c2c1`, the growth inhibition is -8.5%.

With `c1cc2n[pH]nc2cn1` (stereo unspecified), the growth inhibition is 11.6%.

In the case of `O=[N+]([O-])c1ccc(Br)c([N+](=O)[O-])c1`, the growth inhibition was 98.9% (active).

Regarding `O=C(CBr)NC1CCCCC1`, the growth inhibition is 85.2% (active).

With `CC(C)C12C=C3CCC4C(C)(C(=O)O)CCCC4(C)C3(CC1)OO2` (stereo unspecified), the growth inhibition is 96.4% (active).

With `IC(I)=C(I)I`, the growth inhibition was 90% (active).

Take `Clc1ccc2c(c1)C(c1ccccc1Cl)=NCC(SCCN1CCOCC1)=N2`: the growth inhibition is 95.6% (active).

In the case of `CCOP(=O)(OCC)/C(C#N)=C/c1ccc(Br)cc1`, the growth inhibition is 91.8% (active).

For `Cc1ccc(C(=O)C2C(c3ccccc3)N2C2CCCCC2)cc1` (stereo unspecified), the growth inhibition is 19.8%.

In the case of `CN(C)c1ncnc2c1ncn2C1OC(CO)C2NP(=O)(N(CCCl)CCCl)OC21` (stereo unspecified), the growth inhibition was 12.6%.

For `Nc1nc(N)c(-c2ccc(Cl)c(Cl)c2)c(CCc2ccc(CNC(=O)c3cccc(S(=O)(=O)F)c3)cc2)n1`, the growth inhibition was 47.4%.

In the case of `C[CH2][Pb]([CH2]C)([CH2]C)[O]C(=O)COc1ccc(Cl)cc1Cl`, the growth inhibition is 95.6% (active).

As to `O=C(OCC(CCl)OC(=O)C(Cl)(Cl)Cl)C(Cl)(Cl)Cl` (stereo unspecified), the growth inhibition is 55.3%.
